Source: PubChem BioAssay (Tox21)
The source made the active and inactive calls. The call rests on the fitted dose curve; in most records, active means well fitted activation curve with a large enough effect in the repeat runs; inconclusive means weak or mixed curves; inactive means flat fitted curve, though single readings scatter.

Assay: Caspase-3/7 induction in CHO-K1 cells by small molecules, qHTS assay (AID 1346980); further: nearly all actives have a fitted effect of over 15% in size
Conditions: CHO-K1 caspase-3/7 induction, Caspase-Glo luminescence, 17 h; series mostly up to 92.4 µM
Text: National Center for Advancing Translational Sciences [NCATS]
NIH Chemical Genomics Center [NCGC]
U.S. Environmental Protection Agency [EPA]
National Institutes of Environmental Health Sciences [NIEHS]
National Toxicology Program [NTP]
Apoptosis is a process of programmed cell death and plays a central role in the development of multicellular organisms. It is a highly regulated process and induces cell death by activating caspases, which are the members of cysteine aspartic acid-specific protease (caspase) family. Caspases involved in apoptosis are classified by their mechanism of action as initiator caspases (caspase-2, -8, -9 and -10) and executioner caspases (caspase-3, -6, and -7). Inhibition of apoptosis results in number of cancers, autoimmune diseases, inflammatory diseases and viral infection. To identify small molecule compounds that induce apoptosis, a homogeneous, luminescent Caspase-Glo 3/7 assay was used. Wild type CHO-K1 cells were used to screen Tox21 libraries for identifying caspase-3/7 activity inducers.
CHO-K1 cells were dispensed at 1,500 per well in 5uL of culture medium into white solid bottom 1536-well plates (Corning Life Sciences, Corning, NY) using a Multidrop Combi (Thermo Scientific, Waltham, MA) dispenser. The assay plates were incubated at 37 C and 5% CO2 for 5hr, and then 23nL of compounds dissolved in DMSO and positive control were transferred using a Pintool station (Wako, San Diego, CA). The assay plates were incubated at 37C and 5% CO2 for 17hr. For caspase-3/7 activity read, 4uL of Caspase-Glo 3/7 reagent (Promega Corporation, Madison, WI) was added to each well of the assay plates using Flying Reagent Dispenser (FRD, Aurora Discovery, San Diego, CA) and incubated the assay plates at room temperature for 30min. The luminescence signal was quantified using a ViewLux plate reader (Perkin Elmer, Shelton, CT).

Compound	outcome
CC(=O)N(c1onc(C)c1C)S(=O)(=O)c1ccc(N)cc1	inactive
C/C=C(\C)C(=O)OCCC(C)CCC=C(C)C (stereo not given)	inactive
CCCOc1ccc(S(=O)(=O)N2CCN(CC)CC2)cc1-c1nc2c(CC)n(Cc3ccccn3)nc2c(=O)[nH]1	inactive
C[C@]12CCC(=O)C=C1C=C[C@@H]1[C@@H]2CC[C@@]2(C)[C@H]1CC[C@@]21CCC(=O)O1	inactive
Cc1cc(C(=C2C=CC(=Nc3ccc(S(=O)(=O)O)cc3S(=O)(=O)O)C=C2)c2ccc(Nc3ccc(S(=O)(=O)O)cc3)cc2)ccc1N	inactive
CCCCC(=O)O[C@]1(C(=O)CO)CC[C@H]2[C@@H]3CCC4=CC(=O)CC[C@]4(C)[C@H]3[C@@H](O)C[C@@]21C	inactive
CCOC(=O)c1ccccc1OC	inactive
c1cc[c]([Bi]([c]2ccccc2)[c]2ccccc2)cc1	inactive
CC(C)(CCl)c1ccccc1	inactive
CN1Cc2cc(C(=O)N3CCC(C4CCNCC4)CC3)ccc2N[C@@H](CC(=O)O)C1=O	inactive
CNC(=O)N(c1ccccc1)c1ccccc1	inactive
CCCC1C(CC)=CC(CC)=CN1c1ccccc1 (stereo not given)	inactive
O=C(CCCN1CCN(c2ccc(F)cc2)CC1)NC1c2ccccc2CSc2ccccc21 (stereo not given)	inactive
COCCOC	inactive
CC[C@H](NC(=O)c1cc(F)ccc1NS(=O)(=O)c1cccc2cccnc12)c1ccccc1	inactive
CC(C)CCCCCCOC(=O)CCCCC(=O)OCCCCCCC(C)C	inactive
O=C(O)Cc1ccc(-c2ccccc2)cc1	inactive
O=C(O)c1cccnc1C(=O)O	inactive
CCn1cc(C(=O)O)c(=O)c2cc(F)c(N3CCNCC3)nc21	inactive
Cc1cc(OI)c(C(C)C)cc1-c1cc(C(C)C)c(OI)cc1C	inactive

Compound	outcome
COCCOC(=O)C1=C(C)NC(C)=C(C(=O)OC/C=C/c2ccccc2)C1c1cccc([N+](=O)[O-])c1 (stereo not given)	inactive
O=C1OCCN1/N=C/c1ccc([N+](=O)[O-])o1	inactive
O=C(/C=C/c1ccccc1)OCCCc1ccccc1	inactive
CC1C2CC(CC2C2CCCC(O)C2)C1(C)C (stereo not given)	inactive
O=C(N[C@@H](c1ccccc1)[C@@H]1CCCCN1)c1cccc(C(F)(F)F)c1Cl	inactive
CSc1ccc(Oc2ccc(S(N)(=O)=O)cc2CN(C)C)cc1C	inactive
CCOC(=O)[C@@H](C)Oc1ccc(Oc2nc3ccc(Cl)cc3o2)cc1	inactive
COc1cc2c(N3CCN(C(=O)Nc4ccc(OC(C)C)cc4)CC3)ncnc2cc1OCCCN1CCCCC1	inactive
CC(Cl)C(Cl)Cl (stereo not given)	inactive
N#C[C@@H]1C[C@@H]2C[C@@H]2N1C(=O)[C@@H](N)C12CC3CC(CC(O)(C3)C1)C2	inactive
CCOCCn1c(C2CCN(CCc3ccc(C(C)(C)C(=O)O)cc3)CC2)nc2ccccc21	inactive
CC(C)C(=O)O	inactive
Nc1ccc(S(=O)(=O)O)c(N)c1	inactive
CCC(C)(C)C1CCC(O)CC1 (stereo not given)	inactive
C[Si]1(C)O[Si](C)(C)O[Si](C)(C)O1	inactive
O=C(Nc1ccccc1)Nc1ccccc1	inactive
C[Si](NC1CCCCC1)(NC1CCCCC1)NC1CCCCC1	inactive
Nc1ccc(C(=O)OCCCOC(=O)c2ccc(N)cc2)cc1	inactive
Cc1ccc(S)cc1	inactive
C=CCOC(=O)/C=C\C(=O)OCC=C	inactive
